{"source": "the supplement of paper PMC7156485"}
{"tested_on": "TDF", "experiment": "cell number relative to DMSO (% of DMSO); higher = more cells (less growth inhibition / toxicity)", "details": "concentration: 10 µM; 24 h", "outline": "(§1)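 HCC1569 and TDF cells (800 per well, 384-well plates, RPMI with 10% FBS) were treated with compounds at 10 µM for 24 h at 37 °C, in triplicate. Cells were fixed in 3.7% formaldehyde and stained with a rabbit anti-H1.0 antibody, an AlexaFluor 647 secondary and DAPI; six fields per well were imaged at ×10. H1.0 nuclear intensity or cell number is expressed as percent of the plate DMSO control, taking the median of replicates. HCC1569 values were smoothed for positional effects.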"}
{"molecule": "Cl.Cl.Oc1ccc2c3c1OC1c4[nH]c5c(c4CC4(O)C(C2)N(CC2CC2)CCC314)CC1(O)C2Cc3ccc(O)c4c3C1(CCN2CC1CC1)C5O4", "note": "(stereo not drawn) [nor-Binaltorphimine dihydrochloride];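 on H1.0 immunofluorescence intensity relative to DMSO: TDF is a line of transformed human dermal fibroblasts of mesenchymal origin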;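 on cell number relative to DMSO: TDF denotes transformed human dermal fibroblasts of mesenchymal origin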", "cell number": 114}
{"molecule": "CN1C2CC(OC(=O)C(CO)c3ccccc3)CC1C1OC12", "note": "(stereo not drawn) [Scopolamine]", "cell number": 105}
{"molecule": "CC(=O)OC1C2C(OC(=O)Cc3ccccc3)C(C)CC2(OC(C)=O)C(=O)C(C)=CC2C(CCC13CO3)C2(C)C", "note": "(stereo not drawn) [Euphorbiasteroid]", "cell number": 106}
{"molecule": "O=[N+]([O-])C=Cc1ccc2c(c1)OCO2", "note": "[Syk Inhibitor III]", "cell number": 33.2}
{"tested_on": "TDF", "experiment": "H1.0 immunofluorescence intensity relative to DMSO (% of DMSO); higher = stronger H1.0 induction, active = 120 or more", "details": "concentration: 10 µM; 24 h", "outline": "as §1"}
{"molecule": "COc1ccc2c(c1)=NC1=C(C)NCCC=21", "note": "[Harmaline]", "H1.0 immunofluorescence intensity": "97.5 (inactive)"}
{"molecule": "CCN1CC2(COC)CCC(OC)C34C5CC6(O)C(OC)CC(OC(C)=O)(C5C6C(=O)c5ccc(OC)cc5)C(C(OC)C23)C14", "note": "(stereo not drawn) [Bulleyaconotine A]", "H1.0 immunofluorescence intensity": "103 (inactive)"}
{"molecule": "CC(C)N(CCC(C(N)=O)(c1ccccc1)c1ccccn1)C(C)C", "note": "(stereo not drawn) [Disopyramide]", "H1.0 immunofluorescence intensity": "103 (inactive)"}
{"molecule": "CCN(C)C(=O)Oc1cccc([C@H](C)N(C)C)c1.O=C(O)C(O)C(O)C(=O)O", "H1.0 immunofluorescence intensity": "106 (inactive)"}
{"molecule": "Cl.O=C(CCCN1CCC2(CC1)C(=O)N(CCc1ccc(N=C=S)cc1)CN2c1ccccc1)c1ccc(F)cc1", "note": "[N-(p-Isothiocyanatophenethyl)spiperone hydrochloride]", "H1.0 immunofluorescence intensity": "128 (active)"}
{"molecule": "CN1CCC(c2c[nH]c3ccc(O)cc23)CC1.O=C(O)C=CC(=O)O", "H1.0 immunofluorescence intensity": "93.8 (inactive)"}
{"molecule": "C=CC1CN2CCC1CC2C(O)c1ccnc2ccccc12", "note": "(single isomer, unassigned; (-)) [(-)-Cinchonidine]", "H1.0 immunofluorescence intensity": "101 (inactive)"}
{"molecule": "CCCCCCCCCCCCCC(=O)OC1C(C)C2(O)C(C=C(CO)CC3(O)C(=O)C(C)=CC32)C2C(C)(C)C12OC(C)=O", "note": "(stereo not drawn) [Phorbol 12-myristate 13-acetate]", "H1.0 immunofluorescence intensity": "125 (active)"}
{"molecule": "Cc1nccc2c1[nH]c1ccccc12", "note": "[Harmane]", "H1.0 immunofluorescence intensity": "97 (inactive)"}
{"molecule": "CCN(CC)C(=O)NC1C=C2c3cccc4[nH]cc(c34)CC2N(C)C1.O=C(O)C=CC(=O)O", "note": "(stereo not drawn) [R(+)-Lisuride hydrogen maleate]", "H1.0 immunofluorescence intensity": "91.4 (inactive)"}
{"molecule": "CC1=CC23C(=O)C(C=C(CO)C(O)C2(O)C1O)C1C(CC3C)C1(C)C", "note": "(stereo not drawn) [Ingenol]", "H1.0 immunofluorescence intensity": "94.7 (inactive)"}
{"molecule": "CCCN1CC(CSC)CC2c3cccc4[nH]cc(c34)CC21.CS(=O)(=O)O", "note": "(stereo not drawn) [Pergolide mesylate]", "H1.0 immunofluorescence intensity": "93.3 (inactive)"}
{"molecule": "C[N+]1(C)C2CC(OC(=O)C(CO)c3ccccc3)CC1C1OC12.O=[N+]([O-])[O-]", "note": "(single isomer, unassigned; (-)) [(-)-Scopolamine methyl nitrate]", "H1.0 immunofluorescence intensity": "93.1 (inactive)"}
{"molecule": "CCN1CC2(COC)CCC(OC)C34C5CC6C(OC)CC7(OCOC7(C(O)C23)C14)C5C6OC", "note": "(stereo not drawn) [Delcorine]", "H1.0 immunofluorescence intensity": "99 (inactive)"}
{"molecule": "CCN1CC2(C)CCC(O)C34C5CC6C(OC)CC(O)(C(CC23)C14)C5C6O", "note": "(stereo not drawn) [Karakoline]", "H1.0 immunofluorescence intensity": "96.4 (inactive)"}
{"molecule": "CN1C2CCC1CC(OC(=O)C(CO)c1ccccc1)C2", "note": "(stereo not drawn) [Atropine]", "H1.0 immunofluorescence intensity": "93.7 (inactive)"}
{"molecule": "CN(C)CCc1ccc(O)cc1.CN(C)CCc1ccc(O)cc1.O=S(=O)(O)O", "note": "[Hordenine sulfate]", "H1.0 immunofluorescence intensity": "104 (inactive)"}
{"molecule": "CC12CCC3C(CC=C4CC(O)CCC43C)C1CCC2=O", "note": "(stereo not drawn) [Dehydroepiandrosterone]", "H1.0 immunofluorescence intensity": "99.7 (inactive)"}
{"molecule": "Cl.NC(=O)c1ccc(OCC(O)CN2CC=C(c3ccc(F)cc3)CC2)cc1", "note": "(stereo not drawn)", "H1.0 immunofluorescence intensity": "96.4 (inactive)"}
{"molecule": "CCCCc1ccc(C(=O)O)nc1", "note": "[Fusaric acid]", "H1.0 immunofluorescence intensity": "90.2 (inactive)"}
{"molecule": "CN1CC[C@@]2(C)c3cc(OC(=O)Nc4ccccc4)ccc3N(C)[C@@H]12", "H1.0 immunofluorescence intensity": "106 (inactive)"}
{"molecule": "O=P1(N(CCCl)CCCl)NCCCO1", "note": "(stereo not drawn) [Cyclophosphamide]", "H1.0 immunofluorescence intensity": "101 (inactive)"}
{"molecule": "CN(C)C1C(=O)C(C(N)=O)=C(O)C2(O)C(=O)C3=C(O)c4c(O)cccc4C(C)(O)C3CC12", "note": "(stereo not drawn) [Tetracycline]", "H1.0 immunofluorescence intensity": "101 (inactive)"}
{"molecule": "O=C1CCCN1CC#CCN1CCCC1", "note": "[Oxotremorine]", "H1.0 immunofluorescence intensity": "88.5 (inactive)"}
{"molecule": "CCCN1CCOC2c3cc(O)ccc3OCC21.Cl", "note": "(racemic)", "H1.0 immunofluorescence intensity": "88.1 (inactive)"}
{"molecule": "CCC(C)CC(C)N", "note": "(stereo not drawn) [1,3-dimethylpentylamine]", "H1.0 immunofluorescence intensity": "99 (inactive)"}
{"molecule": "CC1OC(=O)C2CC3CCCCC3C(C=CC3CCCC(C)N3C)C12", "note": "(stereo not drawn) [Himbacine]", "H1.0 immunofluorescence intensity": "92.4 (inactive)"}
{"molecule": "CCC(C)C=C(C)C=CC1=CC2=C(Cl)C(=O)C(C)(OC(C)=O)C(=O)C2=CO1", "note": "(stereo not drawn) [Sclerotiorin]", "H1.0 immunofluorescence intensity": "95.7 (inactive)"}
{"molecule": "Cl.NCC#Cc1ccccc1", "note": "[3-Phenylpropargylamine hydrochloride]", "H1.0 immunofluorescence intensity": "80.3 (inactive)"}
{"molecule": "C=CCN1CCC23c4c5ccc(O)c4OC2C(=O)CCC3(O)C1C5", "note": "(stereo not drawn) [Naloxone]", "H1.0 immunofluorescence intensity": "99.5 (inactive)"}
{"molecule": "CC1=C(O)C(=O)C2OC2C1=O", "note": "(single isomer, unassigned; (-))", "H1.0 immunofluorescence intensity": "96.7 (inactive)"}
{"molecule": "Cc1c2ccncc2c(C)c2c1[nH]c1ccccc12", "note": "[Ellipticine]", "H1.0 immunofluorescence intensity": "104 (inactive)"}
{"molecule": "CCC1C(C)=NN=C(c2ccc(OC)c(OC)c2)c2cc(OC)c(OC)cc21", "note": "(stereo not drawn)", "H1.0 immunofluorescence intensity": "93.1 (inactive)"}
{"molecule": "O=c1cccc2n1CC1CNCC2C1", "note": "(single isomer, unassigned; (-)) [(-)-Cytisine]", "H1.0 immunofluorescence intensity": "102 (inactive)"}
{"molecule": "Br.NC1CCc2cc(O)c(O)cc2C1", "note": "(stereo not drawn) [6,7-ADTN hydrobromide]", "H1.0 immunofluorescence intensity": "93.1 (inactive)"}
{"molecule": "Cl.Cl.Oc1ccc2c3c1OC1c4[nH]c5c(c4CC4(O)C(C2)N(CC2CC2)CCC314)CC1(O)C2Cc3ccc(O)c4c3C1(CCN2CC1CC1)C5O4", "note": "(stereo not drawn) [nor-Binaltorphimine dihydrochloride]", "H1.0 immunofluorescence intensity": "94.9 (inactive)"}
{"molecule": "CN1C2CC(OC(=O)C(CO)c3ccccc3)CC1C1OC12", "note": "(stereo not drawn) [Scopolamine]", "H1.0 immunofluorescence intensity": "94.4 (inactive)"}
{"molecule": "CC(=O)OC1C2C(OC(=O)Cc3ccccc3)C(C)CC2(OC(C)=O)C(=O)C(C)=CC2C(CCC13CO3)C2(C)C", "note": "(stereo not drawn) [Euphorbiasteroid]", "H1.0 immunofluorescence intensity": "105 (inactive)"}
{"molecule": "O=[N+]([O-])C=Cc1ccc2c(c1)OCO2", "note": "[Syk Inhibitor III]", "H1.0 immunofluorescence intensity": "122 (active)"}
